{"source": "PubChem BioAssay AID1159580", "about": "(chemical genetic matrix, 2015)", "assay": "chemical genetic growth profiling, strain panel (AID 1159580);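 note: tested at 20 µM; growth read once vehicle control cultures reached saturation at 30 °C; 1 = growth at the plate median or of vehicle wells; lower values mean less growth of the strain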", "details": "growth OD", "key": {"[1]": {"details": "S. cerevisiae deletion strains, locus YDR150W, strain NUM1, hits give low values"}, "[2]": {"details": "S. cerevisiae deletion strains, locus YJR075W, strain HOC1, hits give low values"}, "[3]": {"details": "S. cerevisiae deletion strains, locus YNL153C, strain GIM3, hits give low values"}}, "note": "“And” between values parts separate entries of the source, which are not always exact repeats. Equal values may be shown once. Hit rate of the full screen: of about 5,500 compounds, about 2,000 (36%) were called active. Not shown: some 18% with an inconclusive outcome. The list shows a part of the results. A number with no mark means an inactive call. Cut-off read from the data, not from the text of the source: active = normalized growth mostly below about 0.91 (no sharp cut-off); inconclusive = no clear call, values can overlap the other calls; inactive = mostly above about 0.92."}
{"smiles": "S=C(NCc1ccccc1)Nc1ccc(Cl)c(Cl)c1", "values": [{"measurement": "normalized growth", "setting": "S. cerevisiae deletion strains, locus YAL013W, strain DEP1, hits give low values", "result": "0.884 (active)"}, {"measurement": "normalized growth", "setting": "S. cerevisiae deletion strains, locus YBR229C, strain ROT2, hits give low values", "result": 0.948}, {"measurement": "normalized growth", "setting": "S. cerevisiae deletion strains, locus YCL061C, strain MRC1, hits give low values", "result": "0.866 (active)"}, {"measurement": "normalized growth", "setting": "S. cerevisiae deletion strains, locus YDL101C, strain DUN1, hits give low values", "result": 0.935}, {"measurement": "normalized growth", "setting": "[1]", "result": 0.917}, {"measurement": "normalized growth", "setting": "S. cerevisiae deletion strains, locus YEL061C, strain CIN8, hits give low values", "result": "0.835 (active)"}, {"measurement": "normalized growth", "setting": "S. cerevisiae deletion strains, locus YGR052W, strain FMP48, hits give low values", "result": 0.878}, {"measurement": "normalized growth", "setting": "S. cerevisiae deletion strains, locus YGR078C, strain PAC10, hits give low values", "result": "0.9 (active)"}, {"measurement": "normalized growth", "setting": "S. cerevisiae deletion strains, locus YHR030C, strain SLT2, hits give low values", "result": "0.382 (active) and 0.745 (active)"}, {"measurement": "normalized growth", "setting": "S. cerevisiae deletion strains, locus YHR079C, strain IRE1, hits give low values", "result": "0.861 (active)"}, {"measurement": "normalized growth", "setting": "S. cerevisiae deletion strains, locus YHR082C, strain KSP1, hits give low values", "result": 0.839}, {"measurement": "normalized growth", "setting": "S. cerevisiae deletion strains, locus YHR087W, strain rtc3, hits give low values", "result": 0.964}, {"measurement": "normalized growth", "setting": "S. cerevisiae deletion strains, locus YJL095W, strain BCK1, hits give low values", "result": 0.841}, {"measurement": "normalized growth", "setting": "S. cerevisiae deletion strains, locus YJL187C, strain SWE1, hits give low values", "result": "0.891 (active)"}, {"measurement": "normalized growth", "setting": "S. cerevisiae deletion strains, locus YJR043C, strain POL32, hits give low values", "result": 0.978}, {"measurement": "normalized growth", "setting": "S. cerevisiae deletion strains, locus YJR066W, strain TOR1, hits give low values", "result": 0.845}, {"measurement": "normalized growth", "setting": "[2]", "result": 0.897}, {"measurement": "normalized growth", "setting": "S. cerevisiae deletion strains, locus YKL171W, strain NNK1, hits give low values", "result": 0.807}, {"measurement": "normalized growth", "setting": "S. cerevisiae deletion strains, locus YKL190W, strain CNB1, hits give low values", "result": "0.68 (active)"}, {"measurement": "normalized growth", "setting": "S. cerevisiae deletion strains, locus YKL203C, strain TOR2, hits give low values", "result": "0.803 (active)"}, {"measurement": "normalized growth", "setting": "S. cerevisiae deletion strains, locus YLR039C, strain RIC1, hits give low values", "result": "0.482 (active)"}, {"measurement": "normalized growth", "setting": "S. cerevisiae deletion strains, locus YLR058C, strain SHM2 (second series), hits give low values", "result": 0.938}, {"measurement": "normalized growth", "setting": "S. cerevisiae deletion strains, locus YLR085C, strain ARP6, hits give low values", "result": "0.332 (active)"}, {"measurement": "normalized growth", "setting": "S. cerevisiae deletion strains, locus YLR113W, strain HOG1, hits give low values", "result": 1.06}, {"measurement": "normalized growth", "setting": "S. cerevisiae deletion strains, locus YLR262C, strain YPT6, hits give low values", "result": "0.701 (active)"}, {"measurement": "normalized growth", "setting": "S. cerevisiae deletion strains, locus YML094W, strain GIM5, hits give low values", "result": "0.677 (active)"}, {"measurement": "normalized growth", "setting": "S. cerevisiae deletion strains, locus YMR219W, strain ESC1, hits give low values", "result": 0.962}, {"measurement": "normalized growth", "setting": "S. cerevisiae deletion strains, locus YMR263W, strain SAP30, hits give low values", "result": "0.846 (active)"}, {"measurement": "normalized growth", "setting": "[3]", "result": "0.907 (active)"}, {"measurement": "normalized growth", "setting": "S. cerevisiae deletion strains, locus YNL183C, strain NPR1, hits give low values", "result": 0.846}, {"measurement": "normalized growth", "setting": "S. cerevisiae deletion strains, locus YNL207W, strain RIO2, hits give low values", "result": 0.829}, {"measurement": "normalized growth", "setting": "S. cerevisiae deletion strains, locus YNL298W, strain CLA4 (second series), hits give low values", "result": "0.548 (active)"}, {"measurement": "normalized growth", "setting": "S. cerevisiae deletion strains, locus YNL322C, strain KRE1, hits give low values", "result": 0.977}, {"measurement": "normalized growth", "setting": "S. cerevisiae deletion strains, locus YNR030W, strain Alg12, hits give low values", "result": "0.701 (active)"}, {"measurement": "normalized growth", "setting": "S. cerevisiae deletion strains, locus YOL006C, strain TOP1, hits give low values", "result": "0.251 (active)"}, {"measurement": "normalized growth", "setting": "S. cerevisiae deletion strains, locus YOR119C, strain RIO1, hits give low values", "result": 0.77}, {"measurement": "normalized growth", "setting": "S. cerevisiae deletion strains, locus YOR231W, strain MKK1, hits give low values", "result": 0.862}, {"measurement": "normalized growth", "setting": "S. cerevisiae deletion strains, locus YPL055C, strain LGE1, hits give low values", "result": "0.689 (active)"}, {"measurement": "normalized growth", "setting": "S. cerevisiae deletion strains, locus YPL241C, strain CIN2, hits give low values", "result": "0.691 (active)"}, {"measurement": "normalized growth", "setting": "S. cerevisiae deletion strains, locus YPL256C, strain CLN2, hits give low values", "result": 0.916}, {"measurement": "normalized growth", "setting": "S. cerevisiae deletion strains, locus YPR135W, strain CTF4, hits give low values", "result": "0.471 (active)"}, {"measurement": "normalized growth", "setting": "S. cerevisiae strains, strain wild type, hits give low values", "result": "0.828 (active)"}]}
{"smiles": "COc1ccc(C(=O)NCc2cccnc2)cc1C(=O)NCc1cccnc1", "values": [{"measurement": "normalized growth", "setting": "S. cerevisiae deletion strains, locus YAL040C, strain CLN3, hits give low values", "result": 0.994}, {"measurement": "normalized growth", "setting": "S. cerevisiae deletion strains, locus YCL061C, strain MRC1 (second series), hits give low values", "result": 1.01}, {"measurement": "normalized growth", "setting": "[1]", "result": 1}, {"measurement": "normalized growth", "setting": "S. cerevisiae deletion strains, locus YDR363W, strain ESC2, hits give low values", "result": 1}, {"measurement": "normalized growth", "setting": "S. cerevisiae deletion strains, locus YER002W, strain NOP16, hits give low values", "result": 0.997}, {"measurement": "normalized growth", "setting": "[2]", "result": 1.02}, {"measurement": "normalized growth", "setting": "S. cerevisiae deletion strains, locus YMR307W, strain GAS1, hits give low values", "result": 1.01}, {"measurement": "normalized growth", "setting": "S. cerevisiae deletion strains, locus YNL128W, strain TEP1, hits give low values", "result": 1.01}, {"measurement": "normalized growth", "setting": "[3]", "result": 1.02}, {"measurement": "normalized growth", "setting": "S. cerevisiae deletion strains, locus YNL175C, strain NOP13, hits give low values", "result": 1.02}, {"measurement": "normalized growth", "setting": "S. cerevisiae deletion strains, locus YNL197C, strain WHI3, hits give low values", "result": 1.04}, {"measurement": "normalized growth", "setting": "S. cerevisiae deletion strains, locus YNL224C, strain SQS1, hits give low values", "result": 1}, {"measurement": "normalized growth", "setting": "S. cerevisiae deletion strains, locus YOR083W, strain WHI5 (second series), hits give low values", "result": 1.02}]}
